# Shown are actives, neighbours in structure and some others; about 6.6% of the full set was active somewhere.
# KB-V1 MDR tox – qHTS assay for MDR1-selective chemotherapeutics: Primary screen using the drug-selected MDR subline cells KB-V1 | KB-V1 MDR cells viability, CellTiter-Glo, 72 h | Potency, µM (top dose mostly 46.1 µM), usual class: cytotoxic | 3.4% of 400,000 active; note: % is set by controls: 0 for no effect and ±100 for the full control effect; nearly all actives have a fitted effect of over 60% in size
#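 In this primary screen, KB-V1 cells overexpressing P-gp are incubated with library compounds (lowest to highest concentration) for 72 h at 37 degrees C before a luminescent ATP viability read.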
# RGS4 inh – Inhibitors of Regulator of G Protein Signaling (RGS) 4: qHTS; Regulator of G-protein signaling 4 (Homo sapiens), P49798; Transcreener GDP fluorescence polarization, RGS4-accelerated GTP hydrolysis; Potency, µM (highest dose often 114 µM), without a hit: at the top dose activity change, negative = inhibition, actives largely listed as inhibitors; 0.039% of 390,000 active; note: % is set by controls: 0 for no effect and ±100 for the full control effect; nearly all actives have a fitted effect of over 75% in size
# Target sequence (P49798 whole entry, looked up): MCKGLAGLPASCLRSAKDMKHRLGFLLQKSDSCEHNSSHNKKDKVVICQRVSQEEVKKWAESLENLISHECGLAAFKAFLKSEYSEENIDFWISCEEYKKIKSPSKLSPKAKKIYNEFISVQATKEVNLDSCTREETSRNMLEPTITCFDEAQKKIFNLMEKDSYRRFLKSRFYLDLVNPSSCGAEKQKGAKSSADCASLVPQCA
#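 MLSMR compounds (23 nl, pin-transferred) preincubated 10 min at room temperature with a 500nM (2x) first reagent, then RGS4 at 900nM (2x) plus Transcreener GDP mix added; fluorescence polarization (620/688 nm) read before and after 90 min at 30 °C.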
# SW480 rerep – A quantitative high throughput screen for small molecules that induce DNA re-replication in SW480 colon adenocarcinoma cells | SW480 DNA re-replication, Hoechst DNA content imaging, 48 h | Potency, µM (highest dose often 46.1 µM), without a hit: top-dose re-replication activation, usual class: activators | 1.8% of 340,000 active | AID 624297, 2012; note: % of control where 0% means no effect; nearly all actives have a fitted effect of over 55% in size
#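 Quantitative HTS format with DMSO vehicle controls; 48 hr drug incubation at 37 C, then 40 min Hoechst staining and scanning imager measurement at 405 nm excitation.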
# KB-3-1 tox – qHTS assay for MDR1-selective chemotherapeutics: Primary screen using the parental adenocarcinoma cell KB-3-1 | KB-3-1 viability, CellTiter-Glo ATP luminescence, 72 h | Potency, µM (titrated, usually from 46.1 µM), actives largely listed as cytotoxic | 1.4% of 400,000 active; note: % is set by controls: 0 for no effect and ±100 for the full control effect; nearly all actives have a fitted effect of over 60% in size
#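 KB-3-1 cells, DMEM (no phenol red) + 10% FBS; compound by pin transfer, 72 h, 37 °C. Readout: CellTiter-Glo luminescence after 10 min. Data normalized, curve-fitted.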
# MCF10A rereplic – A quantitative high throughput screen for small molecules that induce DNA re-replication in MCF 10a normal breast cells. MCF 10A DNA re-replication, Hoechst nuclear intensity, 48 h. Potency, µM (doses to about 46.1 µM), for the others: at the top dose activity, positive = re-replication, actives largely listed as activators. 2.9% of 350,000 active; note: % of control where 0% means no effect; nearly all actives have a fitted effect of over 50% in size
# TSG101-PTAP inh – qHTS Assay for Iinhibitors of HIV-1 Budding by Blocking the Interaction of PTAP/TSG101. AID 493005, 2010. Potency, µM (doses to about 115 µM), without a hit: top-dose activity change, negative = inhibition, hits mostly inhibitors. Tumor susceptibility gene 101 protein (Homo sapiens), Q99816. 340,000 tested, under 10 active. Fluorescence polarization, FITC-PTAP peptide / Tsg101 binding; active = well fitted inhibition curve with a large enough effect in the main read-out, with a control signal flat, not every such curve was filed as active; inconclusive = small, poorly fitted or top-dose-only effect, or effect the other way, or a change in a side signal; inactive = no such curve, though single readings can be large or run the other way; note: % of control where 0% means no effect
# Target sequence (Q99816 whole entry, looked up): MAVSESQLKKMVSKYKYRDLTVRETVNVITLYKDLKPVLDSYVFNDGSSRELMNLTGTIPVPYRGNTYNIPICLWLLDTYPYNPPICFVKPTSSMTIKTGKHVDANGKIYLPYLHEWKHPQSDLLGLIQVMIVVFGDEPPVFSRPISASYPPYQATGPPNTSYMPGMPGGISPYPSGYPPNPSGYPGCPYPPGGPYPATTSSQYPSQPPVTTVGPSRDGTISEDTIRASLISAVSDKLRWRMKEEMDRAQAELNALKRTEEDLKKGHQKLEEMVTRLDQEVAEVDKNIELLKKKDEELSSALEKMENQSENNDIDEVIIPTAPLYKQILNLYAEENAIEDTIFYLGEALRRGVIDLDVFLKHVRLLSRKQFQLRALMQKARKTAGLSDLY
#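 FP read-out: FITC-PTAP peptide, 50 nM final, binding Tsg101 binding domain, 10 uM final; 20 min, r.t.; 10 mM HEPES pH 7.5, 0.15 M NaCl, 0.01% Tween 20, 3 mM EDTA, 0.1 mM TCEP.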
# * = called active by the depositor; i = inactive; ? = inconclusive; . = not tested or not shown; [ ] = another dose, or the depositor's remark. Unless noted, calls come from the whole dose curve; as a rule, active = well fitted curve in the direction sought with a large enough effect; inconclusive = small, poorly fitted or top-dose-only effect, or another doubt; inactive = no such curve, though single readings can be large; an effect the other way counts as inactive or inconclusive. Potency is the fitted concentration of half-maximal effect.
SMILES,KB-V1 MDR tox,RGS4 inh,SW480 rerep,KB-3-1 tox,MCF10A rereplic,TSG101-PTAP inh
COc1ccc([C@H]2CC(=O)C=C(c3cc(C=O)ccc3OC)C2)cc1OC,i,8%,?,?,89%,.
CC(=O)OCC(NC(=O)C(C)NC(=O)OC(C)(C)C)C1OC(n2ccc(=O)[nH]c2=O)C(OC(C)=O)C1OC(C)=O (stereo not given),.,11%,.,.,.,.
O=C(Cn1cc(SCc2ccccc2F)c2ccccc21)N1CCCCCC1,.,-8%,.,.,.,.
CC(C)(C)c1ccc(-c2noc(-c3ccc4c(c3)CCO4)n2)cc1,?,-3%,4.6µM*,i,?,0%
Nc1nnn(-c2ccccc2)c1-c1ccccc1,i,8%,15µM*,i,-1%,-4%
COc1cccc(CNCc2cccc(OC)c2O)c1O,18µM*,23%,-2%,i,-1%,-1%
COC(=O)C(NNc1ccccc1)(NC(=O)c1ccc(F)cc1)C(F)(F)F (stereo not given),23µM*,4%,1%,?,1%,2%
CC1=CC(C)(C)N(S(=O)(=O)c2ccc(F)cc2)c2ccc(C)cc21,7.3µM*,9%,-1%,23µM*,-5%,-10%
CN(C)c1ccc(/C=C/c2c[n+](C)cc3ccccc23)cc1,i,.,.,0.46µM*,.,.
CN1CCN(Cc2nc3ccccc3c(=O)n2Cc2nc(-c3cccc([N+](=O)[O-])c3)cs2)CC1,i,-37%,-6%,i,9%,2%
Cc1cc(O)c(C(C)C)cc1N=Cc1ccc([N+](=O)[O-])cc1,.,?,18µM*,.,18µM*,-6%
C=CCN=C1S/C(=C\c2ccc(N(C)C)cc2)C(=O)N1CC=C,i,-9%,?,i,18µM*,20%
COc1cc(OC)cc(-n2nnnc2SCC(=O)N2CCCC2)c1,i,-9%,-2%,i,14%,1%
CC(=O)Oc1c(C)c2c3c(c1OC(C)=O)[C@@H](C)CC[C@@H]3[C@@H](C)C[C@H]2C=C(C)C,?,7%,6%,i,26µM*,-4%
CCC(=O)Nc1cc(-c2cccc(C)c2)nn1-c1ccccc1,i,31%,.,i,.,.
CCc1ccc2nc(N=C(N)N)nc(C)c2c1,i,-40%,-1%,23µM*,11%,-1%
COc1ccc2c(c1)c(N1CCCC1=O)c(C(=O)Nc1cc(C)c(Cl)cc1OC)n2C,i,-14%,.,?,.,.
CN(Cc1ccc(Cl)cc1Cl)C(=O)c1cccc(S(=O)(=O)NCc2ccccc2)c1,5.2µM*,-15%,-4%,?,3%,-4%
COc1ccccc1C(=O)Nc1nnc(SCc2cc(=O)c3cc(Cl)ccc3[nH]2)s1,.,-13%,.,.,.,.
CCOC(=O)N1C(=O)[C@@](c2ccc(Cl)cc2)(C(C)C)N1C(=O)OCC,?,-47%,?,i,21µM*,-3%
Cc1cc(C(=O)CN2C(=O)C(=O)N(Cc3ccccc3)C2=O)c(C)n1-c1ccccc1F,i,16%,9%,i,?,-8%
CCOC(=O)/C(=N/Nc1ccc(C)cc1)S(=O)(=O)c1ccc(Cl)cc1,16µM*,-22%,19%,i,?,1%
CCOC(=O)c1sc(N(Cc2ccccc2)C(=O)COC(=O)c2ccc(O)cc2)nc1C,i,-10%,?,i,9.2µM*,3%
CCc1cccc(C)c1NC(=O)CN(C)S(=O)(=O)c1cccc2nsnc12,i,-3%,.,i,.,.
O=C(CCS(=O)(=O)c1ccc(F)cc1)Nc1nnc(-c2ccco2)o1,i,-12%,18µM*,i,?,-5%
SMILES,KB-V1 MDR tox,RGS4 inh,SW480 rerep,KB-3-1 tox,MCF10A rereplic,TSG101-PTAP inh
CCCn1c(SCc2nc3sc(C)c(C)c3c(=O)[nH]2)nc2ccccc2c1=O,9.2µM*,-10%,-7%,i,?,9%
COc1ccc(CNC(=O)CCC2N=C3c4ccccc4N=C(SCC(=O)NCCc4ccc(OC)c(OC)c4)N3C2=O)cc1 (stereo not given),?,13%,.,i,.,.
Cc1ccc(Cn2c(CN(C)Cc3ccccc3)nc3c2c(=O)n(C)c(=O)n3C)cc1,i,-1%,-1%,i,-1%,-14%
Cc1ccc(NC(=O)Cn2c(C)cc(C)c(C#N)c2=O)cc1,i,14%,.,i,.,.
Cc1nc(-c2ccc(-n3nncc3-c3ccco3)cc2)cs1,?,-4%,-82%,i,-2%,-6%
COc1ccc(OC)c(-c2nnc3n2N=C(c2ccc(OC(F)F)c(OCC4CC4)c2)CS3)c1,?,-1%,?,5.8µM*,?,-2%
CNC(=O)c1ccc2nc(-c3ccco3)c(-c3ccco3)nc2c1,i,?,.,i,.,.
COc1ccccc1Nc1c2c(nc3ccc(NC(=O)c4cccc(F)c4)cc13)CCCC2,i,2%,.,21µM*,.,.
COc1ccc(OC)c2[nH]c(C(=O)N/N=C/c3ccccc3O)cc12,i,-6%,?,?,?,-1%
O=c1ccc(-c2ccccc2)nn1Cc1ccccc1,i,-9%,5%,i,-5%,-6%
COc1ccc(OC)c(CCNC(=O)CS(=O)(=O)Cc2nc(-c3ccc(C)cc3)oc2C)c1,?,9%,-8%,i,17%,-1%
CCOC(=O)N1CCN(C(=O)C(c2ccccc2)c2ccccc2)CC1,4.1µM*,6%,?,i,?,1%
CC[N+]1(C)CCC(O)(c2ccc(OC)cc2)C(C(=O)c2ccc(OC)cc2)C1 (stereo not given),?,?,2.9µM*,?,4.6µM*,3%
S=c1[nH]nc(C2CCCCC2)n1/N=C/c1ccc(Br)s1,i,?,?,i,18µM*,-7%
COC(=O)C1=CN(CCCN2CCCC2=O)C=C(C(=O)OC)C1c1ccccc1C(F)(F)F,i,-31%,18µM*,i,13µM*,0%
Nc1cccc2c1C(=O)N(Cc1cccc(Cl)c1)C2=O,i,11%,?,i,16µM*,-1%
O=C1CCCCc2sc(Br)c([N+](=O)[O-])c2N1,i,-10%,2.9µM*,i,?,-12%
Cc1ccc(Cl)cc1NC(=O)CN1C(=O)C(C)(C)c2cc(S(=O)(=O)N3CCCCC3)ccc21,?,-1%,.,?,.,.

# Source: PubChem (National Center for Advancing Translational Sciences (NCATS))
